High-throughput results deposited in PubChem BioAssay by several laboratories.
An excerpt weighted towards active compounds, which were near 1.9% of everything screened.
Measles CPE = protection of cells from measles virus | protection (pct of control), % at 4 µM | AID 841 | Measles virus-infected cells, CPE protection, absorbance | 140,000 tested, 1.5% active; in the data active = protection mostly above about 24%, no sharp cut-off; inactive = mostly below about 26%
SDO1 yeast rescue = compounds rescuing growth of sdo1-depleted yeast, bone marrow failure model. S. cerevisiae sdo1-depleted JHY4D growth rescue, OD600 30 h; hits give high values; pdr5 snq2 efflux-pump mutant strain. z-score at 10 µM. 140,000 tested, 0.21% active. AID 817;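 active = z-score above 3 at both the 24 hr and the 30 hr optical density reads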;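 also: z-score against mean and SD of all compound wells on the same plate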
sEH inh = blocks human soluble epoxide hydrolase activity. recombinant human sEH enzymatic activity assay. inhibition, % at 2 µM. 91,000 tested, 0.34% active; in the data active = inhibition above about 80%
Target sequence (P34913 whole entry, looked up): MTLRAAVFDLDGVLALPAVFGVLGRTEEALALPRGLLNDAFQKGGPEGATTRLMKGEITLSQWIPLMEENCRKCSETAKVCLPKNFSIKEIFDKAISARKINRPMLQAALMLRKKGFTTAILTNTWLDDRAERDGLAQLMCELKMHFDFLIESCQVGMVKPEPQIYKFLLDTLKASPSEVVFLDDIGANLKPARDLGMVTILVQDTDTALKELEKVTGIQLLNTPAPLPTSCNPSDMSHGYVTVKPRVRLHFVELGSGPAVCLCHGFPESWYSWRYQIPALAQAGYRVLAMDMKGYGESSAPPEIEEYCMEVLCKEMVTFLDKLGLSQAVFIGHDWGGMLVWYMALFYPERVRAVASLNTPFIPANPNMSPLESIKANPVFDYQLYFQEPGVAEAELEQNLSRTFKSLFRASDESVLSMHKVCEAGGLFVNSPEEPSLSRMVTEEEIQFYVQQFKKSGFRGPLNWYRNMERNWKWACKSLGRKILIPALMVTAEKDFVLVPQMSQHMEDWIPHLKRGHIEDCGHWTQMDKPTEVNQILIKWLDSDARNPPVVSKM
sEH act = activators of human soluble epoxide hydrolase; P34913; 91,000 tested, 0.04% active; purified human sEH enzymatic activity, activator screen; activation, % at 2 µM; in the data active = activation above about 37%
* hit, by the source's call.

How did CCOC(=O)Cc1csc(NC(=O)CSc2cc(Cl)ccc2Cl)n1 do in these assays?
Measles CPE: 29*; SDO1 yeast rescue: -0.45

What do the screens show for `CCn1ncc(Br)c1C(=O)Nc1sc2c(c1C(N)=O)CCC2`?
Measles CPE: 33*; SDO1 yeast rescue: -0.72; sEH inh: 10; sEH act: -8

How did COc1ccc(-c2ccc(=O)n(Cc3cc(=O)n4ccccc4n3)n2)cc1 do in these assays?
Measles CPE: 32*; SDO1 yeast rescue: 0.08; sEH inh: -2; sEH act: 5

What do the screens show for `Cc1[nH]c2ccccc2c1C(=O)/C=C/c1ccccc1`?
Measles CPE: 4; SDO1 yeast rescue: -2; sEH inh: 30; sEH act: -28

What do the screens show for `CSCCC(C(=O)N1CC2(C)CC1CC(C)(C)C2)N1C(=O)c2ccccc2C1=O` (configuration not stated)?
Measles CPE: 3; SDO1 yeast rescue: 1.1; sEH inh: 5; sEH act: 0

What do the screens show for `COc1ccc(N2CCN(C(=O)CSc3nnc4c(C)cc5ccc(C)c(C)c5n34)CC2)cc1`?
Measles CPE: 50*; SDO1 yeast rescue: 0.12; sEH inh: 6; sEH act: -6

Results for CCOc1ccc(-c2nnc(NC(=O)c3ccc(OCC(C)C)c(OC)c3)o2)cc1 ?
Measles CPE: 41*; SDO1 yeast rescue: -0.85

Results for Cn1nnnc1SCc1ccccc1F ?
Measles CPE: 8; SDO1 yeast rescue: -0.2

Results for COCCSc1ccccc1C(=O)N1CCN(Cc2ccc3c(c2)OCO3)CC1 ?
Measles CPE: 51*; SDO1 yeast rescue: 0.42; sEH inh: 15; sEH act: -12

Results for COCC(=O)Nc1cccc(C(F)(F)F)c1 ?
Measles CPE: 37*; SDO1 yeast rescue: 1.1; sEH inh: 12; sEH act: -12

Results for O=C(COC(=O)CCSc1ccccc1)NCc1ccccc1Cl ?
Measles CPE: 75*; SDO1 yeast rescue: 1.3

How did Cc1cc(NC(=O)CSc2ccc3nnc(-c4cccnc4)n3n2)no1 do in these assays?
Measles CPE: 44*; SDO1 yeast rescue: -0.66; sEH inh: 4; sEH act: -5

How did Cc1cc(C)cc(N(C(=O)C2CCCC2)C2C=CS(=O)(=O)C2)c1 (configuration not stated) do in these assays?
Measles CPE: 6; SDO1 yeast rescue: -0.66

Results for CC1(C)Cc2c(C#N)c(NCCc3ccccc3)nc(-c3ccco3)c2CO1 ?
Measles CPE: 53*; SDO1 yeast rescue: -0.49

How did O=C(CN1CCN(S(=O)(=O)c2cc(Cl)ccc2Cl)CC1)Nc1ccc2c(c1)OCCO2 do in these assays?
Measles CPE: 42*; SDO1 yeast rescue: -0.68

Results for COc1ccccc1-c1nc2ccccc2nc1-c1ccccc1OC ?
Measles CPE: 12; SDO1 yeast rescue: -0.34

Results for COc1cc(OC)c(-c2nc3c[n+](CC(=O)c4ccccc4)ccc3n2C)cc1OC ?
Measles CPE: 38*; SDO1 yeast rescue: 0.8; sEH inh: -16; sEH act: 20

Results for CCN(CC)c1ccc(NC(=O)CN2CCN(c3nc(C)cc(C)n3)CC2)cc1 ?
Measles CPE: 4; SDO1 yeast rescue: -1.4

Results for COc1ccc(C(=O)c2ccc(N3CCN(C(=O)c4ccc(F)cc4)CC3)c(F)c2)cc1Br ?
Measles CPE: 56*; SDO1 yeast rescue: 0.68; sEH inh: -26; sEH act: 26

Results for COc1ccc(NC(=O)C2CCC(=O)N2)cc1 (configuration not stated) ?
Measles CPE: 8; SDO1 yeast rescue: 0.65; sEH inh: 2; sEH act: -2

How did O=C(Nc1nncs1)C(Sc1ccccc1)c1ccccc1 (configuration not stated) do in these assays?
Measles CPE: 15; SDO1 yeast rescue: -1.1

What do the screens show for `COc1cccc(-c2nnc(SCC3CNC(=O)O3)n2-c2ccc(Cl)cc2)c1` (configuration not stated)?
Measles CPE: 12; SDO1 yeast rescue: 0.28

What do the screens show for `CC(=O)Nc1cccc(NC(=O)Nc2ccc(C(C)=O)cc2)c1`?
Measles CPE: 44*; SDO1 yeast rescue: 0.48; sEH inh: 18; sEH act: -16

What do the screens show for `N#CC1=C(N)SC(N)=C(C#N)C1c1ccc([N+](=O)[O-])cc1`?
Measles CPE: 16; SDO1 yeast rescue: -0.23

How did COc1ccc([N+](=O)[O-])cc1NC(=O)CSc1ccccc1 do in these assays?
Measles CPE: 66*; SDO1 yeast rescue: -1.1; sEH inh: 3; sEH act: -1

How did CCN1C(=O)C(CC(=O)NCc2ccc(Cl)cc2)N(CC)C1=O (configuration not stated) do in these assays?
Measles CPE: 5; SDO1 yeast rescue: 1.6; sEH inh: -19; sEH act: 19

What do the screens show for `COc1ccc(NC(=O)/C=C/c2cc(Br)ccc2OC)cc1`?
Measles CPE: 23*; SDO1 yeast rescue: -0.76; sEH inh: 8; sEH act: -5

How did O=C(CSc1nc2c(c(=O)n1-c1ccc(Cl)cc1)SCC2)Nc1nccs1 do in these assays?
Measles CPE: 2; SDO1 yeast rescue: -0.41

What do the screens show for `Cc1cc(C(=O)CN2C(=O)NC3(CCCc4sccc43)C2=O)c(C)n1-c1ccc(Cl)cc1` (configuration not stated)?
Measles CPE: 39*; SDO1 yeast rescue: 0.02

What do the screens show for `COC(=O)c1[nH]c2ccccc2c1NC(=O)CN1CCN(c2cccc(Cl)c2)CC1`?
Measles CPE: 7; SDO1 yeast rescue: -0.73; sEH inh: -9; sEH act: 7

How did CCOC(=O)c1c(-c2ccccc2)nnn1-c1nc(OCC)nc(N2CCCCC2)n1 do in these assays?
Measles CPE: 6; SDO1 yeast rescue: -1.1

How did Nc1nnnn1/N=C/c1ccccc1OCc1ccc(Cl)cc1Cl do in these assays?
Measles CPE: 23; SDO1 yeast rescue: -1.3; sEH inh: 4; sEH act: -6

What do the screens show for `CSc1nnc2c(n1)c(C)nn2-c1ccc(C)cc1`?
Measles CPE: 38*; SDO1 yeast rescue: -0.79; sEH inh: -4; sEH act: 6

How did CCc1nnc(NS(=O)(=O)c2ccc(NC(=S)NC(=O)/C=C/c3ccccc3)cc2)s1 do in these assays?
Measles CPE: 63*; SDO1 yeast rescue: 0.51

How did O=C(NCCCN1CCCC1)Nc1cccc2ccccc12 do in these assays?
Measles CPE: 11; SDO1 yeast rescue: 0.77; sEH inh: 11; sEH act: -12

Results for COC(=O)c1ccc(NC(=S)NC(=O)c2c(Cl)cnn2C)cc1 ?
Measles CPE: 14; SDO1 yeast rescue: -0.01

How did COc1cc(C2NC(=O)NC(C)=C2C(=O)OCc2ccccc2)ccc1O (configuration not stated) do in these assays?
Measles CPE: 16; SDO1 yeast rescue: 0.87

Results for C=CCN1C(=O)CSc2ccc(C(=O)NCc3ccco3)cc21 ?
Measles CPE: 5; SDO1 yeast rescue: -0.35

How did NNC(=O)[C@@H]1C[C@@H]1c1ccccc1 do in these assays?
Measles CPE: 7; SDO1 yeast rescue: 0.07

Results for COc1ccc(-c2ccc(=O)n(CC(=O)NCc3ccco3)n2)cc1 ?
Measles CPE: 7; SDO1 yeast rescue: 0.45; sEH inh: -2; sEH act: 2
